For part of these data: Results with a measured potency or affinity are listed apart. Activity calls are given as the source filed them. Unless noted, how the calls were made is not given here.
Legend:
[1] = antimalarial activity against Dd2 strain (AID 2302;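 active means growth inhibition above 50% at the single 2 µM test dose, taken to imply half-maximal potency below 2 µM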;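 further: 0% = DMSO untreated growth and 100% = chloroquine plus artemisinin killed control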); conditions: P. falciparum Dd2 in RBCs, LDH growth readout, 72 h; at 2 µM; hits give high values
[2] = human hepatoma cell viability loss – ATP luminescence, cytotoxicity control for P. falciparum antimalarial project, primary screen (AID 2303;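 active means inhibition above 50%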;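 further: 0% = DMSO wells and 100% = digitonin-killed cells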); conditions: HepG2 viability, 24-48 h, at 10 µM, hits give high values
[3] = molecular target: L-lactate dehydrogenase (Plasmodium falciparum (isolate CDC / Honduras)) (UniProt Q27743); experiment: PfLDH activity inhibition – cell lysate, 3D7 strain, counter-screen for P. falciparum growth inhibition project (AID 2304);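 further: 0% = vehicle and 100% = reference inhibitor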; conditions: P. falciparum 3D7 crude extract, LDH APAD/NBT absorbance; at 2 µM; hits give high values
L-lactate dehydrogenase (Plasmodium falciparum (isolate CDC / Honduras)), sequence (Q27743 whole entry, looked up): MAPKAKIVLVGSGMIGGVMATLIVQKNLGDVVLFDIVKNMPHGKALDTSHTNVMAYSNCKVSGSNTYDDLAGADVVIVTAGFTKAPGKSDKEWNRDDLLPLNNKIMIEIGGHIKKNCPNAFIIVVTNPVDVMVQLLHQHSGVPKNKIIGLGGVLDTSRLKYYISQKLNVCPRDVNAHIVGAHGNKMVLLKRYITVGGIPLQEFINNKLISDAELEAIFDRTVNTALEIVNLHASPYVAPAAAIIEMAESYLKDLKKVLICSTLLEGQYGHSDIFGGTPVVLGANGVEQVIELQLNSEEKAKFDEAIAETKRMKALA

[4] = inhibition of 3D7 malaria parasite growth – strain 3D7 (AID 2306);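 further: 0% = DMSO wells and 100% = chloroquine plus artemisinin control wells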; conditions: P. falciparum 3D7 erythrocytic growth, LDH absorbance, 72 h; at 2 µM; hits give high values
[5] = molecular target: Calcium-dependent protein kinase 1 (Plasmodium falciparum (isolate 3D7)) (UniProt P62344); experiment: PfCDPK1 kinase inhibitors, biochemical, TCAMS library (AID 1159585; cut-off not given, nearly all actives have IC50 up to about 0.98 µM;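 further: inhibitors leave more ATP so luminescence rises with inhibition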); conditions: recombinant PfCDPK1, Kinase-Glo ATP depletion luminescence
Calcium-dependent protein kinase 1 (Plasmodium falciparum (isolate 3D7)), sequence (P62344 whole entry, looked up): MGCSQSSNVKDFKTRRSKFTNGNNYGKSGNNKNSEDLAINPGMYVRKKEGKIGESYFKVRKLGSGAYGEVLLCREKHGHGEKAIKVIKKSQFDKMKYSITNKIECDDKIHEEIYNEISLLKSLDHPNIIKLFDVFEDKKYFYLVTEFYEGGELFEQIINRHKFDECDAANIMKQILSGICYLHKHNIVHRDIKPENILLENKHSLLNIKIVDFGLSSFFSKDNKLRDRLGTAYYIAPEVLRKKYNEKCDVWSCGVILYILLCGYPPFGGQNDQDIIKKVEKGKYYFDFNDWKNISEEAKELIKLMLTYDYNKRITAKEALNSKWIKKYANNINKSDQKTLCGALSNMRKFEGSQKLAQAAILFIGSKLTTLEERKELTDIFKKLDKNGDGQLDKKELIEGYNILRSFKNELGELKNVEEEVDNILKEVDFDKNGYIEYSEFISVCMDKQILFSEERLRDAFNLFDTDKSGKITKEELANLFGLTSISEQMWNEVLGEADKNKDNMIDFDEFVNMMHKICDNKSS

[6] = molecular target: Plasmodium falciparum protein kinase 6 (PK6, PF3D7_1337100) (UniProt Q8IDW1); experiment: PfPK6 kinase inhibitors, biochemical, TCAMS library (AID 1159586); conditions: recombinant PfPK6, Kinase-Glo ATP depletion luminescence
Plasmodium falciparum protein kinase 6 (PK6, PF3D7_1337100), sequence (Q8IDW1 1-305): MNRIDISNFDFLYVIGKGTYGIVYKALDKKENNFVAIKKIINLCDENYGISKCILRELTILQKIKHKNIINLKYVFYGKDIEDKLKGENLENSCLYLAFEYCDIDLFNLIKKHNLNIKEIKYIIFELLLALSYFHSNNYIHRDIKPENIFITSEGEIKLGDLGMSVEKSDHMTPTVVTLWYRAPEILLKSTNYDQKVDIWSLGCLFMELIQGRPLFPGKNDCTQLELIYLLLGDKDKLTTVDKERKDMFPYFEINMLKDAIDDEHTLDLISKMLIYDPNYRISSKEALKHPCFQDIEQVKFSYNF

[7] = molecular target: Protein kinase 7 (PK7), Plasmodium falciparum 3D7 (PF3D7_0213400) (UniProt Q7YTF7); experiment: inhibition of Plasmodium PK7 catalytic activity – biochemical, TCAMS antimalarial set, Kinase-Glo luminescence (AID 1159587); conditions: recombinant PfPK7, Kinase-Glo ATP depletion luminescence
Protein kinase 7 (PK7), Plasmodium falciparum 3D7 (PF3D7_0213400), sequence (Q7YTF7 1-343): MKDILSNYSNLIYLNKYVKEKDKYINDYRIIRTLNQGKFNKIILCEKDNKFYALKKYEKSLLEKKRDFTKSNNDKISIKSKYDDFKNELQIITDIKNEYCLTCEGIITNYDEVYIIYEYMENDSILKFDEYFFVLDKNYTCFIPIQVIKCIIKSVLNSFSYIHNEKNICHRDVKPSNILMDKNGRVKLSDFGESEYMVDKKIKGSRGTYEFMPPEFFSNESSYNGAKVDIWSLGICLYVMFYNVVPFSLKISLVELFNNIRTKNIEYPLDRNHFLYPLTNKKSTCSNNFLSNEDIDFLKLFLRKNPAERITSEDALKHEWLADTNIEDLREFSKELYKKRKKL

[8] = molecular target: Calcium-dependent protein kinase 4 (Plasmodium falciparum (isolate 3D7)) (UniProt Q8IBS5); experiment: PfCDPK4 kinase inhibitors, biochemical, TCAMS library (AID 1159588; cut-off not given, nearly all actives have IC50 up to about 0.91 µM); conditions: recombinant PfCDPK4, Kinase-Glo ATP depletion luminescence
Calcium-dependent protein kinase 4 (Plasmodium falciparum (isolate 3D7)), sequence (Q8IBS5 whole entry, looked up): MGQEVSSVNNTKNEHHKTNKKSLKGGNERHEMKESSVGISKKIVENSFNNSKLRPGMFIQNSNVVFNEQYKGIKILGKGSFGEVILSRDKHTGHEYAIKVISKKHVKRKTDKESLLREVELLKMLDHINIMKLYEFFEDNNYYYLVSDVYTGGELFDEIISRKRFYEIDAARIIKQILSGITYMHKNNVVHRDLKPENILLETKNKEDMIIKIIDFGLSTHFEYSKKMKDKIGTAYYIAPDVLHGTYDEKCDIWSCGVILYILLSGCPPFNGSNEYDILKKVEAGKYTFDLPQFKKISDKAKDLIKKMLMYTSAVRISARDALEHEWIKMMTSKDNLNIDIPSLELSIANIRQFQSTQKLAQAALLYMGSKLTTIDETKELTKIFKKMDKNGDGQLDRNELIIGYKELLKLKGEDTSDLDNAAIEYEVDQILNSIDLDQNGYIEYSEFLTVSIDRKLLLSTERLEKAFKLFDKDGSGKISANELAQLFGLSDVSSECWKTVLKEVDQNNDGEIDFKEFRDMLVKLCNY

COC(=O)c1ccc(-c2ccc(C(=O)NCC3CCN(c4nc(N)c5cc(OC)c(OC)cc5n4)CC3)cc2)cc1
inactive: inhibition [3] -4% | outcome [5] | outcome [6] | outcome [7] | outcome [8]
active: growth inhibition [1] 100% | inhibition [2] 53% | growth inhibition [4] 98%

COc1ccc(Nc2cc(C)nc(NCc3ccc4c(c3)OCO4)n2)cc1
inactive: inhibition [2] 26% | inhibition [3] -2% | outcome [5] | outcome [6] | outcome [7] | outcome [8]
active: growth inhibition [1] 78% | growth inhibition [4] 99%

COc1ccccc1C1CC(c2ccccc2)=NN1C(=O)c1ccco1 (centres undefined)
inactive: inhibition [2] 12% | inhibition [3] -2% | outcome [5] | outcome [6] | outcome [7] | outcome [8]
active: growth inhibition [1] 95% | growth inhibition [4] 97%
